Experiment [1] concerns the target Death-associated protein kinase 1 (Homo sapiens) (UniProt P53355). To be noted: at 10 µM.
In experiment [2] the target is Death-associated protein kinase 2 (Homo sapiens) (UniProt Q9UIK4). Particulars: at 1 µM.
For experiment [3] the target is unchanged. Particulars: at 10 µM.
Experiment [4] deals with T1, Serine/threonine-protein kinase DCLK2 (Homo sapiens) (UniProt Q8N568).
T1 sequence (whole entry): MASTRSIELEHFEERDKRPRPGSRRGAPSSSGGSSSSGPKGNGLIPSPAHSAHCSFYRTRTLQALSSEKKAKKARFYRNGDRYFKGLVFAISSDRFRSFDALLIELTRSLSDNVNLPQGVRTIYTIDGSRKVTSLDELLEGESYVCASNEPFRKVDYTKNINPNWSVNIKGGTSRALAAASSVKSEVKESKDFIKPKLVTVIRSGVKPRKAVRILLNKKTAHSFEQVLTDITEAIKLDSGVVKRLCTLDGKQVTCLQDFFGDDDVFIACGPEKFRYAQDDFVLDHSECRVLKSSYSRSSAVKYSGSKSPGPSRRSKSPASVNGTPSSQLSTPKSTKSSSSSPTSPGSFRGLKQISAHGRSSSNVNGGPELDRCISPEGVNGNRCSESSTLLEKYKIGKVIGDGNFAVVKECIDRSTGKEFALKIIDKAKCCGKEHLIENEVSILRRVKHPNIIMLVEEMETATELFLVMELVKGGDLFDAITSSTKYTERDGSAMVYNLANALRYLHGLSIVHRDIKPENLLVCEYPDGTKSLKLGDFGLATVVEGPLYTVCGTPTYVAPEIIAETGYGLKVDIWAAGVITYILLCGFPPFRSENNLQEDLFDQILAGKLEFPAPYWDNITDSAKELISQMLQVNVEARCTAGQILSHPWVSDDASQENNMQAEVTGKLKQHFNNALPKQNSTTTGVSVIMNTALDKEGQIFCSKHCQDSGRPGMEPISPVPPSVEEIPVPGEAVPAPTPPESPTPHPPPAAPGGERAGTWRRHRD
Particulars: at 1 µM.

The target of experiment [5] is T1, Serine/threonine-protein kinase DCLK2 (Homo sapiens). Particulars: at 10 µM.
Experiment [6] deals with T2, Discoidin domain-containing receptor 2 (Homo sapiens) (UniProt Q16832).
T2 sequence (whole entry): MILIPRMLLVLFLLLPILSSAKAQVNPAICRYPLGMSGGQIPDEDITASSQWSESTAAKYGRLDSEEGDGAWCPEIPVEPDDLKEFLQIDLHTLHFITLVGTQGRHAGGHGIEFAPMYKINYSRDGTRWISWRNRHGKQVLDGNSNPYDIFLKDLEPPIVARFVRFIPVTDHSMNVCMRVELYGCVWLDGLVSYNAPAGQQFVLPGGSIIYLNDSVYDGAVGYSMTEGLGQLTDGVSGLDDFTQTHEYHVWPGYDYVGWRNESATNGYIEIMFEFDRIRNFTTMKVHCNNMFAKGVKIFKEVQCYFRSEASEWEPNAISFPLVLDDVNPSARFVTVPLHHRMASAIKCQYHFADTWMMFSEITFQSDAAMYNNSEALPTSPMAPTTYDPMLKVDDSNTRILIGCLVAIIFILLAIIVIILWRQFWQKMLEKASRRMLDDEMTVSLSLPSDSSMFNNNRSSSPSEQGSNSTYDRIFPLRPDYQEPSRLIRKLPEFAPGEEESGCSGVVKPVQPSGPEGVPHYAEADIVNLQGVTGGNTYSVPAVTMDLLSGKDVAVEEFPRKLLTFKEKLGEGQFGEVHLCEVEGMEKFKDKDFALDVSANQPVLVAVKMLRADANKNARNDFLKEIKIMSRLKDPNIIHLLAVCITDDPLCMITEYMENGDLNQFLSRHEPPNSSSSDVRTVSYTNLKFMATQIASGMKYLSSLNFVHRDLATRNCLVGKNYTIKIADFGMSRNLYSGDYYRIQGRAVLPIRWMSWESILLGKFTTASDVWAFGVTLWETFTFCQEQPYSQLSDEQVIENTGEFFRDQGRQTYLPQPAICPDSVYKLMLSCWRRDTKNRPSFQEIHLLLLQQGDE
To be noted: at 1 µM.

Experiment [7] addresses T2, Discoidin domain-containing receptor 2 (Homo sapiens). Particulars: at 10 µM.
Experiment [8] has as its target T3, Myotonin-protein kinase (Homo sapiens) (UniProt Q09013).
T3 sequence (whole entry): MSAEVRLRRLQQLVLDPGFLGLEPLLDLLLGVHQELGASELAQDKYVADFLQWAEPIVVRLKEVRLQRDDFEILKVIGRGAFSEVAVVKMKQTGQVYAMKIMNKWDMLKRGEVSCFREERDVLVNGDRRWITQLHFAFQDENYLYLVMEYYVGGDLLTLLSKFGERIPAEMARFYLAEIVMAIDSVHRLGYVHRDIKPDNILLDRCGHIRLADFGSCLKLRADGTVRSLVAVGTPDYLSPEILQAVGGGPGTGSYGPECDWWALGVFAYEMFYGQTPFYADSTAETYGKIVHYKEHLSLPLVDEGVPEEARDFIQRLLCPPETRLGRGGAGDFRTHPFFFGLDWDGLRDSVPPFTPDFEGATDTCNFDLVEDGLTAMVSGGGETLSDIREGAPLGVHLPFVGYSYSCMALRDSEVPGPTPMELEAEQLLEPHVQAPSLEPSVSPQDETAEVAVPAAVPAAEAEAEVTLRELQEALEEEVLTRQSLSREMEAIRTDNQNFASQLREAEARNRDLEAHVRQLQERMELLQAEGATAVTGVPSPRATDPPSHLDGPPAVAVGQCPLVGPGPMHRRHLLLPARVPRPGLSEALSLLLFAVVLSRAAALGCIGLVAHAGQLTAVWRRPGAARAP
To be noted: at 1 µM.

The target in experiment [9] is T3, Myotonin-protein kinase (Homo sapiens). Particulars: at 10 µM.
Experiment [10] deals with T4, Serine/threonine-protein kinase 17A (Homo sapiens) (UniProt Q9UEE5).
T4 sequence (whole entry): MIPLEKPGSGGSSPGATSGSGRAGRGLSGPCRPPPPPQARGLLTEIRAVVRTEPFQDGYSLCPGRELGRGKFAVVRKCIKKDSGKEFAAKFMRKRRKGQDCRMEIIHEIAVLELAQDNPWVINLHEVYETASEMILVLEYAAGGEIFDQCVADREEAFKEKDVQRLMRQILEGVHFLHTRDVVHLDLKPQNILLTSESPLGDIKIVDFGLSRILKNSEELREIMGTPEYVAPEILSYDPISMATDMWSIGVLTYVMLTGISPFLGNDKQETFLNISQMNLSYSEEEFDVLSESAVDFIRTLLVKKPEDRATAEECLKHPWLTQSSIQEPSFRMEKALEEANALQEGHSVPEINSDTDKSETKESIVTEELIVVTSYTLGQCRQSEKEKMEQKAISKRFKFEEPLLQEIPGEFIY
To be noted: at 1 µM.

The target in experiment [11] is T4, Serine/threonine-protein kinase 17A (Homo sapiens). To be noted: at 10 µM.
Experiment [12] addresses T5, Dual specificity tyrosine-phosphorylation-regulated kinase 2 (Homo sapiens) (UniProt Q92630).
T5 sequence (whole entry): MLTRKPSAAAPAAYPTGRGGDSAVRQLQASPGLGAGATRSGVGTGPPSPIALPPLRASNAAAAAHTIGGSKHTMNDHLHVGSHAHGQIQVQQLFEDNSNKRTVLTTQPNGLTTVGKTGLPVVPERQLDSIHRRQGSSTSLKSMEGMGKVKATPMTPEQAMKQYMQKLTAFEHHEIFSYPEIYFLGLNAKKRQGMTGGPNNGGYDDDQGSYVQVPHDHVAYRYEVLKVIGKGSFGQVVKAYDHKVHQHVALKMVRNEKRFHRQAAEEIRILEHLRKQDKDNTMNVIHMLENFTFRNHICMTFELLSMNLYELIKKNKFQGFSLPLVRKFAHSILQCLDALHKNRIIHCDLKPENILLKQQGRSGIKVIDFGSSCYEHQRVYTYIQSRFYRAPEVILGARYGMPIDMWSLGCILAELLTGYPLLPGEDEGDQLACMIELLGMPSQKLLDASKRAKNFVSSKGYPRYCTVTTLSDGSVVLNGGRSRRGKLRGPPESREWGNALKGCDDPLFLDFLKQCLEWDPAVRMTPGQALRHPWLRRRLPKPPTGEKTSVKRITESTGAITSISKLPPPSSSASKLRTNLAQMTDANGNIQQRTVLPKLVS
Particulars: at 1 µM.

Experiment [13] concerns the target T5, Dual specificity tyrosine-phosphorylation-regulated kinase 2 (Homo sapiens). Particulars: at 10 µM.
In experiment [14] the target is T6, Ephrin type-A receptor 1 (Homo sapiens) (UniProt P21709).
T6 sequence (whole entry): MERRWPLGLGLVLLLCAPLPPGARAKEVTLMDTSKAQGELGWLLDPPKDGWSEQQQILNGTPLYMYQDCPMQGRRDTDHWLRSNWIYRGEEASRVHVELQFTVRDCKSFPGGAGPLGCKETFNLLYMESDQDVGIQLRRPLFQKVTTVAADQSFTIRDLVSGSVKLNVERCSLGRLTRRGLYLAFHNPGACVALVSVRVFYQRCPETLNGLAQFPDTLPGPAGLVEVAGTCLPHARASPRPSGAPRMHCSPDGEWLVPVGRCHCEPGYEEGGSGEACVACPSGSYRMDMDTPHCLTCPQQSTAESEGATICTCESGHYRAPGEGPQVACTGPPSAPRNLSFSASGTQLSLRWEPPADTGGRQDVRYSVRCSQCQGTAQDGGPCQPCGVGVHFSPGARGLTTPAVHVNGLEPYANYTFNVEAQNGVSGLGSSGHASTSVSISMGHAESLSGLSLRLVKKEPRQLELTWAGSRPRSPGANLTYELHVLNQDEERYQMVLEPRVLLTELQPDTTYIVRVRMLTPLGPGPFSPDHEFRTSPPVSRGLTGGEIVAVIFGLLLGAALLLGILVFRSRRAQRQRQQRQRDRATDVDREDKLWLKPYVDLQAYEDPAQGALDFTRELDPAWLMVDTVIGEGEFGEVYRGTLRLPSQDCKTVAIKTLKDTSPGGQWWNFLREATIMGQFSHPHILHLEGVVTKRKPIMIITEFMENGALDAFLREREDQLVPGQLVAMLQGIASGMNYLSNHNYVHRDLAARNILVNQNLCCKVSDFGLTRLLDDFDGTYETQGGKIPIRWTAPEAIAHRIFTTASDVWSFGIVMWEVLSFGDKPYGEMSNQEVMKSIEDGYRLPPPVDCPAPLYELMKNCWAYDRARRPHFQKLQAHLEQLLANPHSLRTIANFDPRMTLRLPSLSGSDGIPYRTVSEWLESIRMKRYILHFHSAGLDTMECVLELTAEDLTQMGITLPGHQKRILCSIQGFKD
To be noted: at 1 µM.

Experiment [15] deals with T6, Ephrin type-A receptor 1 (Homo sapiens). Particulars: at 10 µM.
The target of experiment [16] is Ephrin type-A receptor 2 (Homo sapiens) (UniProt P29317). Particulars: at 1 µM.
Chain of Ephrin type-A receptor 2 (Homo sapiens) (P29317 whole entry): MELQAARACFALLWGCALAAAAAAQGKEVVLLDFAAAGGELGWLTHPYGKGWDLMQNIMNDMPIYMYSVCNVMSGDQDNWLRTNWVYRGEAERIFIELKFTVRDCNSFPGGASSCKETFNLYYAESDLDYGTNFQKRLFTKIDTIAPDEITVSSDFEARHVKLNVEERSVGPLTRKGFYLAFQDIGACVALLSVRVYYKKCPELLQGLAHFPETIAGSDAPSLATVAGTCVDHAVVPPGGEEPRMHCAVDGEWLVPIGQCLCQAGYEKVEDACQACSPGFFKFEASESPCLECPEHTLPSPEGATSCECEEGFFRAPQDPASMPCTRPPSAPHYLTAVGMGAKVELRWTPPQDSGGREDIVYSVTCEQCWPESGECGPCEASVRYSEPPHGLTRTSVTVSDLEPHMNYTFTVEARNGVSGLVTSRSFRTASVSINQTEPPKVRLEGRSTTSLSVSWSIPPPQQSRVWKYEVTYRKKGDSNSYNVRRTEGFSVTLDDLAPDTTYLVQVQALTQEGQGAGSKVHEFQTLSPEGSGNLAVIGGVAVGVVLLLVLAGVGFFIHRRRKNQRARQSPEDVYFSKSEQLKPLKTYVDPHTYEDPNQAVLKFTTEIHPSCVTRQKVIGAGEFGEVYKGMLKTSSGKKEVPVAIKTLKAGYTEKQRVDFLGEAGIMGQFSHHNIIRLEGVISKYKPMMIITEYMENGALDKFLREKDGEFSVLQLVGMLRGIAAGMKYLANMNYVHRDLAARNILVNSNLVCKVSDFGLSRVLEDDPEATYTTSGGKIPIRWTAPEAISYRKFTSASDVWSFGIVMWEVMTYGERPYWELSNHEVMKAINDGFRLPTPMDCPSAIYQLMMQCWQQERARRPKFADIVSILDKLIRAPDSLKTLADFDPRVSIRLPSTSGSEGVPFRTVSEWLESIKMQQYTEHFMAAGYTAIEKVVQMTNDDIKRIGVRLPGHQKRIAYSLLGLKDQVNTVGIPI
Experiment [17] has the same target. To be noted: at 10 µM.
In experiment [18] the target is T7, Ephrin type-A receptor 3 (Homo sapiens) (UniProt P29320).
T7 sequence (whole entry): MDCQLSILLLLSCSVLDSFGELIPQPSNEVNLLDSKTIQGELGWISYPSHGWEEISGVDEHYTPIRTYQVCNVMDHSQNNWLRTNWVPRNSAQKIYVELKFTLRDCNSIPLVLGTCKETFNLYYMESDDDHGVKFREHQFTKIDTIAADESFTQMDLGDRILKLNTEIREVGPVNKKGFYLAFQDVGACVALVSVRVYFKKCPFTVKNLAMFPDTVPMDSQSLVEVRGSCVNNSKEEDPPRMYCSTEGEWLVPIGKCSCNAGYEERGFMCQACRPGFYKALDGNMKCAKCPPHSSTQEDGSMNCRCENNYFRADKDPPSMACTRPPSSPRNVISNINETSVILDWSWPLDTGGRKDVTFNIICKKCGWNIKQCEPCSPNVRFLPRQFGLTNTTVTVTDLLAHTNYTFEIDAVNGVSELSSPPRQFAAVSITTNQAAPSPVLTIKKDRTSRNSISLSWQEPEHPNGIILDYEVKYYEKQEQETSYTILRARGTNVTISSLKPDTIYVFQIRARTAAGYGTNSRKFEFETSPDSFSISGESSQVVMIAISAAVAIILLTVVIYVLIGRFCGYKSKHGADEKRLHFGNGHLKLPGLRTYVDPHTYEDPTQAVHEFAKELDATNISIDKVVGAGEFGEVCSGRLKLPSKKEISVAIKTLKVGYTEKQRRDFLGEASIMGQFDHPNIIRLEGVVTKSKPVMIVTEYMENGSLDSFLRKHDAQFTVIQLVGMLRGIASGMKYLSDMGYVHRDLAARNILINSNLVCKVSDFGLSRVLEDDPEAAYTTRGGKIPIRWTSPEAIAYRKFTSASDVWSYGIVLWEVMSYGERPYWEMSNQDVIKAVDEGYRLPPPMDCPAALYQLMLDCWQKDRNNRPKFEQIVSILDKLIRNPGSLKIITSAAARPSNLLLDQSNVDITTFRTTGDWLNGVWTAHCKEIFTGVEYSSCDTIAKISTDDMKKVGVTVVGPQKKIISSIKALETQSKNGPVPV
Particulars: at 1 µM.

For experiment [19], the target named is Epidermal growth factor receptor (Homo sapiens) (UniProt P00533). Particulars: at 1 µM.
Chain of Epidermal growth factor receptor (Homo sapiens) (P00533 whole entry): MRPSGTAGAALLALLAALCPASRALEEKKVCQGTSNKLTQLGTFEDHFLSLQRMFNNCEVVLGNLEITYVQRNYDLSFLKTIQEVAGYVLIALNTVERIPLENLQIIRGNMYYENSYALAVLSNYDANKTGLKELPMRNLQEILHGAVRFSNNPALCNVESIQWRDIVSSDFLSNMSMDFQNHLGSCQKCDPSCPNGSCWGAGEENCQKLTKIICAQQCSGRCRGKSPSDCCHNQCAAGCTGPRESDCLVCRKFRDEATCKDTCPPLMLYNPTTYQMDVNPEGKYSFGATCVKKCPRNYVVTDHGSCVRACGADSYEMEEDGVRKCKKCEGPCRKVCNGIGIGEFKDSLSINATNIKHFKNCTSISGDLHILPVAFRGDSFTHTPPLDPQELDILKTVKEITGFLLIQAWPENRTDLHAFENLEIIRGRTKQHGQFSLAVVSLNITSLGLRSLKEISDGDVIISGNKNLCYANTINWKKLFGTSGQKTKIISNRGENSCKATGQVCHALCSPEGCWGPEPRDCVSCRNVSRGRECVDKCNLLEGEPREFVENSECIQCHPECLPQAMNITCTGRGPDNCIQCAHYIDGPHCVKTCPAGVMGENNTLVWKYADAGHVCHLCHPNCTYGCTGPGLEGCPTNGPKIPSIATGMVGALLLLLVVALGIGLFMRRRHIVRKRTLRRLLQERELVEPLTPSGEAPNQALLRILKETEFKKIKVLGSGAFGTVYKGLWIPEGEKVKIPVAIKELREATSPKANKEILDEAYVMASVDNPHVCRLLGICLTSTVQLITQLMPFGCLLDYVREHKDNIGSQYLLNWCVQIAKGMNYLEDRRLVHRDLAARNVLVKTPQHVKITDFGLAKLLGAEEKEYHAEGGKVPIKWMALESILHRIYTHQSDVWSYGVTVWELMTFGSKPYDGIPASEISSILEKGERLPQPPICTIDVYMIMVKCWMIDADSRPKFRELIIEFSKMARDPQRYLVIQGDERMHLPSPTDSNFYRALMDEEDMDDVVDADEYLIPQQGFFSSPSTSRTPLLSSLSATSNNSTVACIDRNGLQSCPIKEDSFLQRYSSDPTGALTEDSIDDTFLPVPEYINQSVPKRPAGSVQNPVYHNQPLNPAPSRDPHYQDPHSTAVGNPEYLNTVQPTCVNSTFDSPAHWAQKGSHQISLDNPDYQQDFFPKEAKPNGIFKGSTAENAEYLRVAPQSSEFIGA
The target is the same in experiment [20]. Particulars: at 10 µM.

Chain of Death-associated protein kinase 2 (Homo sapiens) (Q9UIK4 whole entry, looked up): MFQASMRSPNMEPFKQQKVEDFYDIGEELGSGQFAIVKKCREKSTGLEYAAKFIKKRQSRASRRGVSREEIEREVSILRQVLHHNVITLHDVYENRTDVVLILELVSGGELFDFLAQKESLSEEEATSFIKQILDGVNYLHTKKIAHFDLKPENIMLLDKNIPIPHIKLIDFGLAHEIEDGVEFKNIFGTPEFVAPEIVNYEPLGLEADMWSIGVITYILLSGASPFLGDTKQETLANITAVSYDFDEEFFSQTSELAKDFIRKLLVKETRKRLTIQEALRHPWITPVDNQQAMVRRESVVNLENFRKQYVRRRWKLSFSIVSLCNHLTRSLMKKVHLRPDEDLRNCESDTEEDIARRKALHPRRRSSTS
Chain of Death-associated protein kinase 1 (Homo sapiens) (P53355 whole entry, looked up): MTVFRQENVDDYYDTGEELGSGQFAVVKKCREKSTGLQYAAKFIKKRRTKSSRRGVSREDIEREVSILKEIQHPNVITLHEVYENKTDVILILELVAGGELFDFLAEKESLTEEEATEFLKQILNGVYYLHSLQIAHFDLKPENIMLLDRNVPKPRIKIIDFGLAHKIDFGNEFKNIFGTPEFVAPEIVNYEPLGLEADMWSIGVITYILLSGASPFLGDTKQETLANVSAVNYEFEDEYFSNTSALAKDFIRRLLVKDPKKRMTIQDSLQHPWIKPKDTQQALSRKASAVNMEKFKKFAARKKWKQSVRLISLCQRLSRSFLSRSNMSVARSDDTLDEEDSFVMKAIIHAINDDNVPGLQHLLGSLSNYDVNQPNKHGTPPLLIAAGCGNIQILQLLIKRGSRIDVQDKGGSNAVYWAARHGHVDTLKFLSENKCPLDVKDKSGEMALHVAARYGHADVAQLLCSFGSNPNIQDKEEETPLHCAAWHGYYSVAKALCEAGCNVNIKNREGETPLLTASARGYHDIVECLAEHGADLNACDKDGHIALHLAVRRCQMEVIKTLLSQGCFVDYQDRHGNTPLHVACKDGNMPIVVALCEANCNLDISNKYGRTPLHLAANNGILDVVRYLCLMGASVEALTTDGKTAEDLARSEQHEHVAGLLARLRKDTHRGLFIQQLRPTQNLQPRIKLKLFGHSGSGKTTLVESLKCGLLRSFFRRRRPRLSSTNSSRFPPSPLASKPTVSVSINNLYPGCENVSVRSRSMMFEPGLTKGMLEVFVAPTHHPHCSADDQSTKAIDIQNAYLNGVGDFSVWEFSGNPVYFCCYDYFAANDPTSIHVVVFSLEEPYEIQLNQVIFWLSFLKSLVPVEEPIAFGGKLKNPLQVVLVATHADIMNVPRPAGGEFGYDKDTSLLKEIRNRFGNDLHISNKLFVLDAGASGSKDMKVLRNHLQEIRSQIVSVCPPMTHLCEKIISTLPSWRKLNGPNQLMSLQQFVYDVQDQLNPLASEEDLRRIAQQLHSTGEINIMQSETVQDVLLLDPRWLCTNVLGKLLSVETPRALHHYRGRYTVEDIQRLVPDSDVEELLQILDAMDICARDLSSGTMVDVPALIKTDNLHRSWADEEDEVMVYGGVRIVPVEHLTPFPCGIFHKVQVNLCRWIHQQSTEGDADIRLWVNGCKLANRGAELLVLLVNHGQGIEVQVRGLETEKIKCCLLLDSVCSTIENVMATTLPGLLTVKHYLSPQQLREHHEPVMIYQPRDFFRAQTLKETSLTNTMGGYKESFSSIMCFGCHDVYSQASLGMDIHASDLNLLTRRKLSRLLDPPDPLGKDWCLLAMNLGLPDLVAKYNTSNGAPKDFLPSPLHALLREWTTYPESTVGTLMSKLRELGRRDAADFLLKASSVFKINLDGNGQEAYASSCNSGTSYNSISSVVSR

For orientation: residual activity means the signal under treatment as a percentage of the control signal. With `Cc1nc2cc3nc(-c4cccs4)cnc3cc2n1C`, the residual activity in experiment [1] came to 86%; in experiment [2], 105%; in experiment [3] it was 108%; in experiment [4], 115%; in experiment [5], 108%; in experiment [6], 111%. In addition, the residual activity was found to be 93% in experiment [7]; 113% in experiment [8]; 117% in experiment [9]; 64% in experiment [10]; 14% in [11]; 108% in [12]. Moreover, the residual activity in experiment [13] came to 87%; in [14] it was 111%; in experiment [15] it was 121%; in [16], 110%; in experiment [17], 105%; in [18], 127%.
As to `O=C1NC(=O)/C(=C\c2ccc3nccnc3c2)S1`, the residual activity in experiment [1] was 78%; in experiment [2], 68%; in experiment [3], 27%; in experiment [4], 73%; in [5] it was 71%; in experiment [6] it was 109%. The residual activity was determined as 101% in experiment [7]; 114% in [8]; 122% in experiment [9]; 63% in experiment [10]; 19% in [11]; 7% in experiment [12]. In addition, the residual activity in experiment [13] was -4%; in [19] it was 100%; in experiment [20], 113%; in experiment [14] it was 95%; in experiment [15], 90%; in [16], 100%. Besides, the figures for the residual activity in [17] and in [18] were 111% and 91%, respectively.

The values above are taken from ChEMBL document CHEMBL2218924, “A broad activity screen in support of a chemogenomic map for kinase signalling research and drug discovery” (Biochem J, 2013).
